This is a sample that favours compounds with a hit; in the whole collection about 1.8% have one here.
GLP-1R inv ag = acts as inverse agonist at human GLP-1 receptor; 1.6% of 410,000 active; HEK293 GLP-1R CRE-luciferase, luminescence, 24 h; GLP-1R form is constitutively active; Potency, µM (top dose mostly 38.3 µM), inactives show at the highest dose activity change, negative = inhibition, most hits filed as inhibitors; also: potency is read from the fitted curve at half-maximal effect; % is scaled to controls: 0 for no effect and ±100 for the full control effect; nearly all actives have a fitted effect of over 55% in size
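Assay principle: reduced luminescence from a cAMP-responsive reporter in HEK293 cells co-expressing a constitutively active GLP-1R. Conditions: 24 hr compound incubation, 37 deg C, 5% CO2.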
GLP-1R agonist = agonists of human GLP-1 receptor; P43220; HEK293 GLP-1R CRE-luciferase, luminescence, 4-6 h; cells express a hypersensitive GLP-1R form; Potency, µM (series often up to 45.6 µM), for inactives: at the highest dose activation, most hits filed as activators; 0.007% of 380,000 active; also: potency is read from the fitted curve at half-maximal effect; % of control where 0% means no effect
TRPML1 agonist = human mucolipin-1 channel agonism; TRPML1-expressing cells, Ca2+ dye fluorescence, FDSS; activation, % (concentration not given with the values); 0.12% of 410,000 active; in the data active = activation above about 50%; inconclusive = mostly about 30% to 49%; also: 0% is about no effect
Target sequence (Q9GZU1 whole entry, looked up): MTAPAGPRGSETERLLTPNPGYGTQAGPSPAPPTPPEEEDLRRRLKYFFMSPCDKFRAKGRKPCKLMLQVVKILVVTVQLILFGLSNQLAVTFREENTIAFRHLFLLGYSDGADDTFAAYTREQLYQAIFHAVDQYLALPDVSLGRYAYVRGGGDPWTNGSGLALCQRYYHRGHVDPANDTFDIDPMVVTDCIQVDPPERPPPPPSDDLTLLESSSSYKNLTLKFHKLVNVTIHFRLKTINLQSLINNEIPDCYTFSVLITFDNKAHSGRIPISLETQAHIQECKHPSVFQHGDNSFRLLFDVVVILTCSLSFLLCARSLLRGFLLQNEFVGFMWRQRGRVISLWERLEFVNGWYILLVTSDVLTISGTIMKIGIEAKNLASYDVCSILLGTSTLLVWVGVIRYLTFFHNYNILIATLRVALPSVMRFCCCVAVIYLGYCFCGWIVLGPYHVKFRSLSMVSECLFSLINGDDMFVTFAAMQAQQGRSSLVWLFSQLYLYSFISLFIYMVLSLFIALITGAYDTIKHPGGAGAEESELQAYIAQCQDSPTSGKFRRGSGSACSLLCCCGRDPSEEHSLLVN
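Calcium fluorescence on an FDSS kinetic reader gave the read-out. Tet-induced TRPML1-DL cells were plated overnight, dye-loaded (Ca8 with quencher, 45-90 min, room temperature, dark), then read 110 s after compound addition, and again 110 s after 4uM final 54-4 (EC80).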
TRPML1 inh = human mucolipin-1 channel inhibition; activity change, negative = inhibition, % (concentration not given with the values); 0.02% of 390,000 active; Q9GZU1; TRPML1-inducible cells, Ca2+ dye fluorescence, FDSS; active compounds read low; inhibition of EC80 agonist-evoked calcium signal; in the data active = activity change below about -50%; inconclusive = between about -30% and that limit;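 also: stimulus is agonist 54-4 at its EC80 concentration; % is scaled to controls: 0 for no effect and ±100 for the full control effect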
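Tet-induced TRPML1-DL cells loaded with Ca8 no-wash calcium dye were read kinetically on FDSS. Compound addition was followed by EC80 agonist 54-4 (4 uM final); inhibition was read over 110 s.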
GLP1R cytotox = cytotoxic in the GLP-1 receptor inverse agonist counter-screen; HEK293 cAMP-luciferase reporter cells, luminescence, 24 h; Potency, µM (titrated, usually from 38.3 µM), for inactives: at the top dose activity change, negative = inhibition, usual class: inhibitors; 0.13% of 410,000 active;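 also: loss of luciferase light is scored as toxicity; potency is read from the fitted curve at half-maximal effect; % is scaled to controls: 0 for no effect and ±100 for the full control effect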
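Seeding density was 200 cells/uL; after overnight-length (12 h) culture, 23 nL compounds went on for 24 h at 37 °C. Readout used a luciferase detection reagent, luminescence taken after 12 min at room temperature.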
* hit, by the source's call; ? = inconclusive; · = not tested or not shown. Unless noted, calls follow the shape of the dose curve; as a rule, active = well fitted curve in the direction sought with a large enough effect; inconclusive = small, poorly fitted or top-dose-only effect, or another doubt; inactive = no such curve, though single readings can be large; an effect the other way counts as inactive or inconclusive.

SMILES	GLP-1R inv ag	GLP-1R agonist	TRPML1 agonist	TRPML1 inh	GLP1R cytotox
CCC(C)Sc1cc(-c2nc3cc(C)ccn3c2NC2CCCCC2)ccc1OC (configuration not stated)	?	-4%	0	-4	14%
CC(C)(C)c1ccc(C(=O)N2CCC(=O)N([C@H](COCc3ccccc3)Cc3ccccc3)CC2)cc1	10µM*	-4%	0	·	?
COc1ccccc1N1CCN(CC(=O)Nc2ccc(CN3CCCCC3)cc2)CC1	?	-2%	1	-4	?
O=C(/C=C/Nc1ccccc1)c1ccc(Cl)cc1Cl	11µM*	-4%	·	·	10%
Cc1c(C(=O)Nc2cccc(-c3nc4ccccc4s3)c2)oc2ccc(F)cc12	4%	·	-1	6	8%
Cc1cccc(C)c1NC(=O)C(C)c1ccc(-c2ccccc2)c(F)c1 (configuration not stated)	10µM*	-13%	0	12	-4%
Cc1c(Cl)cccc1NC(=O)CN1C(=O)c2ccccc2Sc2ncccc21	10%	-1%	0	-7	6%
CCN1C(=O)[C@H]2[C@@H](c3ccc(-c4cccc(Cl)c4)c(OC)c3)N3CCCC[C@@]3(C(=O)OC)[C@H]2C1=O	?	-3%	1	61	-21%
Cc1cccnc1CN1CCN(Cc2nc(C(c3ccccc3)c3ccccc3)no2)CC1	5µM*	1%	1	-13	10%
Cc1cc(N/N=C/c2cccc(Cl)c2)nc(NCc2ccccc2)n1	11µM*	1%	3	12	?
CN(C)c1ccc(/C=C/C(=O)c2ccccc2O)cc1	11%	-5%	4	20	-13%
CCN(CC)CCN(Cc1cc2cc(C)ccc2[nH]c1=O)C(=O)Nc1ccccc1OC	13µM*	-9%	2	-2	?
CCCN(CC(=O)Nc1ccccc1OC)C(=O)CC1CCCC1	8.9µM*	1%	0	1	14%
CC(C)(C)S(=O)(=O)N1C[C@@H]2CC/C=C\C/C=C\2[C@H]1CCO	5µM*	-4%	-1	-12	-4%
COc1ccc(S(=O)(=O)Nc2cc3c(cc2NCc2ccccc2)n(C)c(=O)n3C)cc1	6%	·	0	5	-16%
Cc1onc(-c2ccccc2)c1CNC(=O)Nc1cccc(Cl)c1	8.9µM*	13%	3	-1	-7%
CN(C)c1ccc(/C=N/NC(=O)COc2ccccc2)cc1	5%	0%	0	-9	-10%
O=C(NC(=S)Nc1ccc(Oc2ccc(Cl)cc2)cc1)c1ccccc1	13µM*	-6%	0	-9	?
CCCCN(c1ccccc1)S(=O)(=O)c1cccc(C(=O)Nc2c(C)n(C)n(-c3ccccc3)c2=O)c1	11µM*	-35%	0	2	-7%
COc1ccccc1CNC(=S)NCc1ccc(Cl)cc1	10µM*	-3%	0	-8	-28%
O=C(Nc1ccc(Cl)cc1)N1CCC(CO)(Cc2ccccc2)CC1	7.9µM*	10%	-1	14	-15%
c1ccc(-c2csc3ncnc(N4CCOCC4)c23)cc1	0%	8%	1	9	0%
COc1ccc(CN2CSC(=S)N(Cc3ccc(OC)cc3)C2)cc1	?	19%	2	12	2%
COc1cccc(C(=O)N2CC(=O)Nc3ccc(C)cc3C2c2ccc(F)cc2)c1OC (configuration not stated)	-3%	·	1	-7	-7%
CC(C)c1ccc(NC(=O)CCNS(=O)(=O)c2ccc3c(c2)oc(=O)n3C)cc1	14%	·	0	-13	1%
CN1c2ccccc2C(O)=C(C(=S)Nc2ccccc2)S1(=O)=O	-14%	-5%	0	8	0%
CCCCC(=O)NC(c1ccccc1Cl)c1c(O)ccc2ccccc12 (configuration not stated)	?	5%	2	11	-21%
O=C(Cn1c(=O)oc2ccccc21)NCc1ccccc1Cl	9%	·	1	-21	5%

Screening data: PubChem, National Center for Advancing Translational Sciences (NCATS)
